Screening data: PubChem, Sanford-Burnham Center for Chemical Genomics
Hits are enriched below; roughly 1.4% of the tested compounds scored in any of these assays.
APOBEC3G inh: APOBEC3G (human) deaminase inhibition | 0.28% of 330,000 active | Q9HC16 | inhibition, % at 20 µM | recombinant A3G, ssDNA deamination FAM/TAMRA fluorescence | AID 493012;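 active = inhibition of at least 40% at 20 µM, with no more than 30% in the related APOBEC3A deaminase screen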;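 note: plate controls were DMSO wells with A3G for no effect and wells lacking A3G enzyme for full effect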
GC-A act: GC-A (human) enzyme activation; HEK293 GC-A cells, cGMP TR-FRET, EC30 ANP; 0% at EC30 ANP, 100% saturating ANP; activation, % at 10 µM; 0.14% of 370,000 active; in the data active = activation above about 40%
APOBEC3A inh: human APOBEC3A DNA deaminase inhibition | P31941 | recombinant A3A, FAM/TAMRA ssDNA deamination fluorescence | inhibition, % at 20 µM | 0.41% of 330,000 active;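 active = at least 40% inhibition at 20 µM here, with at most 30% in a related deaminase screen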;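 note: plate controls were A3A with DMSO for no effect and wells lacking A3A enzyme for full effect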
FAS TE block: blocks the thioesterase domain of human fatty acid synthase | P49327 | recombinant FAS-TE, OMFH fluorogenic substrate, fluorescence endpoint | inhibition, % at 15 µM | 0.67% of 360,000 active | AID 602261;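 active = compounds whose normalised, plate-corrected inhibition of enzyme fluorescence in the single-dose primary screen is 50% or more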;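 note: 0% = DMSO with enzyme and 100% = substrate without enzyme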
GC-B act: GC-B (human) receptor activation; HEK293-GC-B cells, CNP EC30, cGMP TR-FRET; 0% at EC30 CNP, 100% saturating CNP; AID 1920062; activation, % at 10 µM; 0.11% of 370,000 active;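 active = activation at 10 µM reaching about 35% in either raw or pattern-adjusted values, limit read from the data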
Target sequence (P20594 whole entry, looked up): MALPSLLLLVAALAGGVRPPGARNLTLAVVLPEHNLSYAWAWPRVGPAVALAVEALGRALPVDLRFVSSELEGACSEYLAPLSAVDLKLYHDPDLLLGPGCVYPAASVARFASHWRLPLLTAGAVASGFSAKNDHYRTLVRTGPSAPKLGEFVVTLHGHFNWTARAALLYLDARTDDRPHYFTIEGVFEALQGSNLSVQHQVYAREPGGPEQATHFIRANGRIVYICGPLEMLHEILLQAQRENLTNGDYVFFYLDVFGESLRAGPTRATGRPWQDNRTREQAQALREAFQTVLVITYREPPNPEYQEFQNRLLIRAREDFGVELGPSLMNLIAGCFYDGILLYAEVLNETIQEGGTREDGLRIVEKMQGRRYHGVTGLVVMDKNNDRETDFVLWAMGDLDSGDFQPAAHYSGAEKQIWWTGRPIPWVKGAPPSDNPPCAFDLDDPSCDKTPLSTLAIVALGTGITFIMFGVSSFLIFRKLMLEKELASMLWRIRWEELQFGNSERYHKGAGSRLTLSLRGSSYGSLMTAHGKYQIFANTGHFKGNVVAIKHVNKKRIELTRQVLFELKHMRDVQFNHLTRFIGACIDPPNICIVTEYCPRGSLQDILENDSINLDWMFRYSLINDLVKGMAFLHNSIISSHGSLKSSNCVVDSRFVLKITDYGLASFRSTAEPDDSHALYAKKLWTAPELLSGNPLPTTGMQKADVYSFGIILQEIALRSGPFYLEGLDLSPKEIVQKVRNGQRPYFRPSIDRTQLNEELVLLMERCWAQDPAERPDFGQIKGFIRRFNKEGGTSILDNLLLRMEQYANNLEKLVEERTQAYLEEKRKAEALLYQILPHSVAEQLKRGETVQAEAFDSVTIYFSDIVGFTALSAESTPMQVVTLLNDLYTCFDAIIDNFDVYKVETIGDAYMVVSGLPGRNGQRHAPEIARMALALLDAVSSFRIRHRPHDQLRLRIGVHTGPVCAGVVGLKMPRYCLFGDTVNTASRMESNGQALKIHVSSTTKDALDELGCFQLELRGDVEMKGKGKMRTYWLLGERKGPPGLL
FAS-TE inh conf: confirmation of human fatty acid synthase thioesterase inhibitors. shares compounds with FAS TE block. recombinant FAS-TE, OMFH fluorogenic substrate, fluorescence. inhibition, % at 15 µM. 45% of 2,300 active;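 active = compounds inhibiting the enzyme by at least 50% at 15 µM in any one of the replicates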;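 note: 0% = enzyme with DMSO only and 100% = wells lacking enzyme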
The depositor's hits bear a star; x = no result shown.

SMILES	APOBEC3G inh	GC-A act	APOBEC3A inh	FAS TE block	GC-B act	FAS-TE inh conf
CCOC(=O)c1sc(N2C(=O)C(O)=C(C(=O)c3ccco3)C2c2ccc([N+](=O)[O-])cc2)nc1C (stereo not drawn)	5	0	-3	56*	-3	73*
COc1ccc(NC(=O)c2cc(-c3cc(Cl)ccc3C)n[nH]2)c(OC)c1	x	4	x	18	0	x
COc1cc(OC)cc(C(=O)Nc2cccc3c2CCCC3)c1	-2	-3	-7	8	0	x
COc1ccc(-c2nnc(SCC(=O)NN=C(C)c3cccc4ccccc34)n2-c2ccccc2)cc1	x	-21	x	x	-13	x
COc1ccc(C2=NOC(COc3ccc([N+](=O)[O-])cc3)C2)cc1 (stereo not drawn)	-6	-3	-6	54*	-16	26
CC(C)OP(=O)(O)C(C)NC(=O)OCc1ccccc1 (stereo not drawn)	x	-2	x	x	6	x
COc1cccc(NC(=O)CN2C(=O)COc3ccc(S(=O)(=O)N4CCC(C)CC4)cc32)c1	-10	-7	-8	61*	-3	66*
O=[N+]([O-])c1ccc(Cl)c(S(=O)(=O)Nc2cccc(-c3ccc(N4CCCC4)nn3)c2)c1	-9	-7	-1	58*	-2	66*
CC(C)[C@H](NC(=O)[C@H](C)NC(=O)OC(C)(C)C)C(=O)N1CCC2CCN(Cc3ccccc3)CC21 (stereo partly drawn)	x	-1	x	x	-5	x
Clc1nssc1=Nc1ccccc1	x	x	x	-5	x	x
CN(CC(=O)Nc1ccc(Cl)cc1)C(=O)c1ccc(-n2cncn2)c([N+](=O)[O-])c1	-1	-1	0	1	-3	x
Cc1ccc(-c2csc(NC(=O)c3cc([N+](=O)[O-])ccc3N3CCOCC3)n2)cc1	-8	-2	-3	71*	-2	8
CCCC(C(=O)Nc1ccc(C)c(S(=O)(=O)N2CCOCC2)c1)c1ccccc1 (stereo not drawn)	-6	-1	-2	14	-5	x
CCCCn1c(N)c(N(CC(C)C)C(=O)c2cc(-c3ccc(OC)c(OC)c3)nc3ccccc23)c(=O)[nH]c1=O	-1	0	27	-1	-3	x
CCCCNC(=O)c1ccc(Cn2c(=S)[nH]c3c([nH]c4ccc(OC)cc43)c2=O)cc1	-9	11	-3	-12	8	x
O=C(CSc1ncnc2c1cnn2-c1ccccc1)NC1CCS(=O)(=O)C1 (stereo not drawn)	-2	-3	4	64*	-2	72*
O=C(COC(=O)c1cccc([N+](=O)[O-])c1)NCc1ccc2c(c1)OCO2	-5	0	3	4	-3	x
C[C@@]12C(=O)Nc3ccc(Cl)cc3C(=O)N1[C@H]1c3cc(Cl)ccc3OC[C@@H]1[C@@H]2c1ccccc1	-4	-7	1	77*	-4	24
Cn1c(=O)c(C#N)c(-c2ccc(F)cc2)c2cc(C(=O)c3cc(Cl)cc(Cl)c3O)cnc21	-2	0	6	54*	5	27
CC(=O)N1N=C(c2cccc([N+](=O)[O-])c2)OC1c1cccc(Br)c1 (stereo not drawn)	-3	-4	-1	54*	1	60*
O=C(NC1CCCCN(Cc2cccc(F)c2)C1=O)c1cccc(C(F)(F)F)c1 (stereo not drawn)	x	2	x	x	1	x
COCC(=O)N(C)[C@H]1C[C@H]2c3[nH]c4cccc(-c5cccc(F)c5)c4c3CCN2C(=O)[C@H]1[C@H](C)O	x	2	x	x	-6	x
Cc1nnc(Sc2cc(NCCCO)c([N+](=O)[O-])c3nonc23)s1	x	28	x	63*	10	69*
Cc1ccc(NC(=O)Cn2nc(-c3ccco3)ccc2=O)cc1Cl	4	-1	3	50*	-1	33
O=C1OCCN1C(=O)[C@H]1[C@H](c2ccccc2)C(c2ccc(F)cc2)=NN1c1ccc(Br)cc1	0	-2	3	98*	-2	18
SMILES	APOBEC3G inh	GC-A act	APOBEC3A inh	FAS TE block	GC-B act	FAS-TE inh conf
Cc1ccc(C(=O)NCC(=O)OCc2nnc(-c3ccc([N+](=O)[O-])cc3)o2)s1	-4	-3	2	53*	-1	65*
CN(CC(=O)Nc1ccc(F)cc1)C(=O)COC(=O)c1cc([N+](=O)[O-])ccc1N1CCOCC1	-8	x	2	62*	x	58*
COc1ccc(S(=O)(=O)N2CCOCC2)cc1NC(=O)c1ccc(S(=O)(=O)N(C)c2ccccc2OC)cc1	x	-2	x	61*	-5	5
O=S(=O)(c1ccc(N2CCC(c3ccc(Cl)cc3)=N2)cc1)N(CCO)CCO	-1	17	2	89*	-1	93*
Cc1ccc(NC(=O)c2cc(S(=O)(=O)N(C)C)ccc2N2CCCC2)cc1F	-8	5	0	51*	10	58*
CN(Cc1cccs1)C(=O)Cn1cnc2cc([N+](=O)[O-])ccc2c1=O	-5	0	3	53*	-1	55*
O=C(CNCc1ccccc1Cl)Nc1cc(S(=O)(=O)N2CCOCC2)ccc1Cl	-2	-2	0	10	3	x
C/C(C=NNC(=O)CSc1nnc(-c2ccc(Cl)cc2)n1-c1ccc(C)cc1)=C\c1ccccc1	x	-5	x	x	4	x
CCOc1ccccc1N(CC)C(=O)c1ccc2c(=O)n3c(nc2c1)CCCCC3	-7	-3	-2	57*	-1	77*
COC(=O)[C@]12C[C@H](CC(=O)N3CCCCC3)C(=O)N(Cc3ccccc3)C1=C[C@H](C(C)(C)C)O[C@@H]2C	x	-6	x	x	-7	x
Cc1ccc(NC(=O)c2cc([N+](=O)[O-])ccc2N2CCOCC2)cc1C	-7	0	0	74*	1	78*
CC(C)(C)c1ccc(COC(=O)CN2C(=O)NC3(CCCC3)C2=O)cc1	-10	2	-2	68*	4	76*
Nc1ccc(C(=O)OCC(=O)N2c3ccccc3Sc3ccccc32)cc1[N+](=O)[O-]	x	0	x	66*	-6	24
CN1CC=C(c2ccc(C(F)(F)F)cc2)N(c2ccc(Br)cc2)C1=O	x	-24	x	x	-22	x
COc1cc(C(=O)COC(=O)c2cc([N+](=O)[O-])ccc2N2CCOCC2)ccc1OC(F)F	-4	3	2	55*	-1	57*
O=S1(=O)c2ccc(Br)cc2OC[C@H](c2ccccc2)N1Cc1ccccc1	x	-3	x	x	-1	x
